# From ChEMBL document CHEMBL5058541
# Target: Tyrosine-protein kinase ABL1 (Homo sapiens) (UniProt P00519)
# Conditions: Compound concentration 20.0 uM, Protein concentration 2.0 uM, Result type QC Liability
# Tyrosine-protein kinase ABL1 (Homo sapiens), sequence (P00519 whole entry): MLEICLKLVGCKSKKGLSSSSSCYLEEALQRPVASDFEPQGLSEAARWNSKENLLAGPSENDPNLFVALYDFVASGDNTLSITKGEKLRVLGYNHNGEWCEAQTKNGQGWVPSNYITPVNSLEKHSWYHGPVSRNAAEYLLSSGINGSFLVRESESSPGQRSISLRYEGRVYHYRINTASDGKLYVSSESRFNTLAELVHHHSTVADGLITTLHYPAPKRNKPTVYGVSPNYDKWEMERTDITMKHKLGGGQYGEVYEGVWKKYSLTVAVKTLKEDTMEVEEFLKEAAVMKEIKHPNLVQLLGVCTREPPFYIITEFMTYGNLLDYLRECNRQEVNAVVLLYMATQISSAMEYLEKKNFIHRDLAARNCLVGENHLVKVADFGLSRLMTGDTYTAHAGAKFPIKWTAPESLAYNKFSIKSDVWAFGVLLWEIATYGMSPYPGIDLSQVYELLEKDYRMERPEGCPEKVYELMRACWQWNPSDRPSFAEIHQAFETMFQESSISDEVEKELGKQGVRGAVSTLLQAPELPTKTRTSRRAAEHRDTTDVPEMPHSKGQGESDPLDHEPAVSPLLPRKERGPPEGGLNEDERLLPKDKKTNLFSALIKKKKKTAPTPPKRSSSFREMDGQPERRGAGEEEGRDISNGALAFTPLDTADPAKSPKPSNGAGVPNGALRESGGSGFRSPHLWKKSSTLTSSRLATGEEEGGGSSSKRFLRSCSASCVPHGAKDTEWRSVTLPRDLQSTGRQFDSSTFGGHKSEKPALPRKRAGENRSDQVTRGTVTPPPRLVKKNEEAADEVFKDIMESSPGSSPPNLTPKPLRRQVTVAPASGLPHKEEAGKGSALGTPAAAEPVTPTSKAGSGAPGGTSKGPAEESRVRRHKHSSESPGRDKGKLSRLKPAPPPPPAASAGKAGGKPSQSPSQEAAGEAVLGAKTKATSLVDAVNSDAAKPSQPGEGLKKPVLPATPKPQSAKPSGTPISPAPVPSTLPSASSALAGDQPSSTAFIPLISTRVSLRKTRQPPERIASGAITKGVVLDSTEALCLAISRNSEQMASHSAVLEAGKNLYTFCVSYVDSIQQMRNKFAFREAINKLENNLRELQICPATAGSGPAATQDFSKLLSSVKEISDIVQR
row,Compound,ΔTm
1,CN(c1ncccc1CNc1ccnc(-c2nc3c(F)c(Cl)ccc3[nH]2)n1)S(C)(=O)=O,1.73 c
2,CN(C)C(=O)c1ccc(-c2cc(C(=O)N[C@@H]3CCc4ccccc43)no2)cc1O,0.236 c
3,O=C(NCCCN1CCOC1=O)c1cnc(NCc2cc(Br)ccc2Br)nc1NC1CCCC1,0 c
4,CS(=O)(=O)N1CCCC(NC(=O)[C@H](CCC2CCCCC2)NC(=O)c2ccc(CNC(=O)c3cnc4ccccn34)cc2)C1 (some centres undefined),2.13 c

# Target: Cyclin-dependent kinase 2 (Homo sapiens) (UniProt P24941)
# Conditions: Compound concentration 20.0 uM, Protein concentration 2.0 uM, Result type QC Liability
row,Compound,ΔTm
1,CN(c1ncccc1CNc1ccnc(-c2nc3c(F)c(Cl)ccc3[nH]2)n1)S(C)(=O)=O,0.96 c
2,CN(C)C(=O)c1ccc(-c2cc(C(=O)N[C@@H]3CCc4ccccc43)no2)cc1O,-0.0936 c
3,O=C(NCCCN1CCOC1=O)c1cnc(NCc2cc(Br)ccc2Br)nc1NC1CCCC1,-0.772 c
4,CS(=O)(=O)N1CCCC(NC(=O)[C@H](CCC2CCCCC2)NC(=O)c2ccc(CNC(=O)c3cnc4ccccn34)cc2)C1 (some centres undefined),-0.19 c

# Target: Casein kinase I isoform delta (Homo sapiens) (UniProt P48730)
# Conditions: Compound concentration 20.0 uM, Protein concentration 2.0 uM, Result type QC Liability
# Casein kinase I isoform delta (Homo sapiens), sequence (P48730 whole entry, looked up, canonical isoform): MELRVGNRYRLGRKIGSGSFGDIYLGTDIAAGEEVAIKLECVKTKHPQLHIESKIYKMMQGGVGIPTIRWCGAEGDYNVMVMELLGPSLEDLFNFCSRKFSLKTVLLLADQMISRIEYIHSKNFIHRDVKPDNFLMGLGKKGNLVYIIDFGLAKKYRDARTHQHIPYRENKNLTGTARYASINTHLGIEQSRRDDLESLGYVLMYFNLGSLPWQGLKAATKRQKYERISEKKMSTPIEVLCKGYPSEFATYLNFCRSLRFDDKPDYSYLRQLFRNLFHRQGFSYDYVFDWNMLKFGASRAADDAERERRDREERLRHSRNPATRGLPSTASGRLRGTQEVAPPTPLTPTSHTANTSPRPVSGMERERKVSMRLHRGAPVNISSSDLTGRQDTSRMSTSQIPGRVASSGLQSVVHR
row,Compound,ΔTm
1,CN(c1ncccc1CNc1ccnc(-c2nc3c(F)c(Cl)ccc3[nH]2)n1)S(C)(=O)=O,0.76 c
2,CN(C)C(=O)c1ccc(-c2cc(C(=O)N[C@@H]3CCc4ccccc43)no2)cc1O,0.0788 c
3,O=C(NCCCN1CCOC1=O)c1cnc(NCc2cc(Br)ccc2Br)nc1NC1CCCC1,0 c
4,CS(=O)(=O)N1CCCC(NC(=O)[C@H](CCC2CCCCC2)NC(=O)c2ccc(CNC(=O)c3cnc4ccccn34)cc2)C1 (some centres undefined),0.571 c

# Target: Glycogen synthase kinase-3 beta (Homo sapiens) (UniProt P49841)
# Conditions: Compound concentration 20.0 uM, Protein concentration 2.0 uM, Result type QC Liability
# Glycogen synthase kinase-3 beta (Homo sapiens), sequence (P49841 whole entry, looked up): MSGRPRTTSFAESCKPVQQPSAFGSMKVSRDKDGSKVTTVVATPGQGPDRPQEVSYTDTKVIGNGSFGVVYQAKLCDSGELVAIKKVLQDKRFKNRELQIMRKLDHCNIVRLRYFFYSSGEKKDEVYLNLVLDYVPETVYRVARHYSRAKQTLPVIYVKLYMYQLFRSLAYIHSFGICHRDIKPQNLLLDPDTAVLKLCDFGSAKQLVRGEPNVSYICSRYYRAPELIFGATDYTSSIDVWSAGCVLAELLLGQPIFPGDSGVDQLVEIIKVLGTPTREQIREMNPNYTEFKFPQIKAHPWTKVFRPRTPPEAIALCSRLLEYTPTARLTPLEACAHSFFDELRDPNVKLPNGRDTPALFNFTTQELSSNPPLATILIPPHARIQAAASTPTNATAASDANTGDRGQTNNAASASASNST
row,Compound,ΔTm
1,CN(c1ncccc1CNc1ccnc(-c2nc3c(F)c(Cl)ccc3[nH]2)n1)S(C)(=O)=O,0.69 c
2,CN(C)C(=O)c1ccc(-c2cc(C(=O)N[C@@H]3CCc4ccccc43)no2)cc1O,-0.463 c
3,O=C(NCCCN1CCOC1=O)c1cnc(NCc2cc(Br)ccc2Br)nc1NC1CCCC1,0 c
4,CS(=O)(=O)N1CCCC(NC(=O)[C@H](CCC2CCCCC2)NC(=O)c2ccc(CNC(=O)c3cnc4ccccn34)cc2)C1 (some centres undefined),-0.0668 c

# Target: Mitogen-activated protein kinase 1 (Homo sapiens) (UniProt P28482)
# Conditions: Compound concentration 20.0 uM, Protein concentration 2.0 uM, Result type QC Liability
# Mitogen-activated protein kinase 1 (Homo sapiens), sequence (P28482 whole entry): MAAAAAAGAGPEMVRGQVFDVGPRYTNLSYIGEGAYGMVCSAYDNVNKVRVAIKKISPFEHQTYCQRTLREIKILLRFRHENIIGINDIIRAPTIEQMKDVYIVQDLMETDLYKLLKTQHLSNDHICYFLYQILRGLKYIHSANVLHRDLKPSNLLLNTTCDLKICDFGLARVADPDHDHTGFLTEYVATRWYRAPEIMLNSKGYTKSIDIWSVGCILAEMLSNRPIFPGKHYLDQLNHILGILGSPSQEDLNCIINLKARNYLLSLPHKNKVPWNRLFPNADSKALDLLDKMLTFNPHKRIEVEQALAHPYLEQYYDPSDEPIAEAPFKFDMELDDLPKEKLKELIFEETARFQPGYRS
row,Compound,ΔTm
1,CN(c1ncccc1CNc1ccnc(-c2nc3c(F)c(Cl)ccc3[nH]2)n1)S(C)(=O)=O,0.36 c
2,CN(C)C(=O)c1ccc(-c2cc(C(=O)N[C@@H]3CCc4ccccc43)no2)cc1O,-0.0605 c
3,O=C(NCCCN1CCOC1=O)c1cnc(NCc2cc(Br)ccc2Br)nc1NC1CCCC1,-0.601 c
4,CS(=O)(=O)N1CCCC(NC(=O)[C@H](CCC2CCCCC2)NC(=O)c2ccc(CNC(=O)c3cnc4ccccn34)cc2)C1 (some centres undefined),-0.218 c

# Target: T1, Aurora kinase A (Homo sapiens) (UniProt O14965)
# T1 sequence (whole entry): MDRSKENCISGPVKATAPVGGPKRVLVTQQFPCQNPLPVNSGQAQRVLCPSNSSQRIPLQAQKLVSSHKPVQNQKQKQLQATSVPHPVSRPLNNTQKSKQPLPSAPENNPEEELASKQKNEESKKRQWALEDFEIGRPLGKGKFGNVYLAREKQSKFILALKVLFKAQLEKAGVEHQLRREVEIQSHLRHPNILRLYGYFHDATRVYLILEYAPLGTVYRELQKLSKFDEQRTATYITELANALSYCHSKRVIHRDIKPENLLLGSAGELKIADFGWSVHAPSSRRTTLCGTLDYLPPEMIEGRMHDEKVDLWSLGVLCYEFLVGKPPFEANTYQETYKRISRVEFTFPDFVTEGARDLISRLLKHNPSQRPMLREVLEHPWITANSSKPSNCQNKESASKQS
# Conditions: Compound concentration 20.0 uM, Protein concentration 2.0 uM, Result type QC Liability
row,Compound,ΔTm
1,CN(c1ncccc1CNc1ccnc(-c2nc3c(F)c(Cl)ccc3[nH]2)n1)S(C)(=O)=O,1.93 c
2,CN(C)C(=O)c1ccc(-c2cc(C(=O)N[C@@H]3CCc4ccccc43)no2)cc1O,0.213 c
3,O=C(NCCCN1CCOC1=O)c1cnc(NCc2cc(Br)ccc2Br)nc1NC1CCCC1,0.0724 c
4,CS(=O)(=O)N1CCCC(NC(=O)[C@H](CCC2CCCCC2)NC(=O)c2ccc(CNC(=O)c3cnc4ccccn34)cc2)C1 (some centres undefined),0.119 c
